Source: PubChem BioAssay
Calls of active or inactive are those of the source.

What was measured:
Albumin (Bos taurus) = Albumin (Bos taurus) (UniProt P02769); assay: bovine serum albumin binders on microarray, profiling panel, artefact control for SMM control protein annotation, biochemical, small-molecule microarray, Alexa647 label, 635/667 nm fluorescence (AID 1118); conditions: BSA-A647 binding, fluorescence 635 nm, higher = more signal;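 further: score merges 667 nm emission intensity and signal-to-noise per printed compound spot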
[1] = small-molecule microarray binders of probe aXIP, primary screen, biochemical, NeuroSMM set, 635/667 nm fluorescence (AID 1119); conditions: higher = more signal, called active from +8 up or from −8 down;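 further: probe is the protein aXip251-270 applied at 1 µg/mL to compound-printed slides; binding of probe to printed compounds measured as 667 nm fluorescence plus signal to noise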
[2] = small-molecule binders of probe aNOTCH3, primary screen, biochemical, small-molecule microarray, 635/667 nm fluorescence (AID 1120); conditions: higher = more signal;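 further: probe is a biotin-tagged antibody raised against NOTCH3 rather than NOTCH3 protein; score merges spot fluorescence near 667 nm with spot signal to noise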
[3] = small-molecule binders of probe aNOTCH2, primary screen, biochemical, small-molecule microarray, 635/667 nm fluorescence (AID 1121); conditions: higher = more signal;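 further: score merges feature fluorescence read at 667 nm with its signal to noise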
[4] = target: Carbonic anhydrase 2 (Homo sapiens) (UniProt P00918); assay: CAII small-molecule binders, profiling panel, biochemical, small-molecule microarray, Alexa647-labelled CAII (AID 1122); conditions: CAII-A647 binding fluorescence, higher = more signal
[5] = COS7 lysate on small-molecule microarray, probe aHis, 635 nm (AID 1123); conditions: COS7 cell lysate, fluorescence, higher = more signal;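 further: z-score combines 667nm fluorescence intensity with signal-to-noise per printed compound spot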
[6] = compound binding in COS7 lysate, probe aLAP1, primary screen, cell lysate, small-molecule microarray (AID 1124); conditions: probe aLAP1, fluorescence, higher = more signal;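 further: lysate comes from COS7 cells expressing LAP1 and is applied at 0.3 µg/mL; score merges spot fluorescence near 667 nm with signal-to-noise over triplicate slides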
Sam68 (KHDRBS1) = assay: Sam68 small-molecule binders, primary screen, biochemical, small-molecule microarray, 635 nm fluorescence (AID 1125); conditions: small-molecule microarray binding, higher = more signal;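 further: score merges 667 nm channel intensity with signal to noise over triplicate slides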
[7] = system: Chordin-like protein 2 (CHRDL2); assay: CHRDL2 small-molecule binders, primary screen, biochemical, small-molecule microarray, 635 nm fluorescence (AID 1126); conditions: small-molecule microarray binding, fluorescence 635 nm; higher = more signal;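 further: printed compound slides probed with Chrdl2 protein at 4 µg/mL for 1 h at 4 C; score merges 667 nm emission intensity with signal to noise over three replicate slides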
[8] = target: Concanavalin-A (Canavalia ensiformis) (UniProt P02866); assay: ConA small-molecule binders, primary screen, artefact control for SMM control protein annotation, biochemical, small-molecule microarray, Alexa647 label, 635 nm (AID 1127); conditions: ConA-A647 binding fluorescence, higher = more signal;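 further: z combines 667 nm emission intensity with signal-to-noise across three replicate slides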
[9] = anti-His antibody binders, primary screen, artefact control for SMM control protein annotation, biochemical, small-molecule microarray, 635 nm fluorescence (AID 1128); conditions: anti-His Alexa647 antibody binding, higher = more signal;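 further: score merges feature fluorescence with signal-to-noise for each printed compound spot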
[10] = system: Human papillomavirus type 1a E7 protein (residues 1-88); assay: HPV1a E7 small-molecule binders, primary screen, biochemical, small-molecule microarray, residues 1-88, 635 nm (AID 1129); conditions: small-molecule microarray binding, fluorescence 635 nm; higher = more signal
[11] = target: Focal adhesion kinase 1 (Homo sapiens) (UniProt Q05397); assay: small-molecule microarray binders of FAK, primary screen, biochemical, 635/667 nm fluorescence, BSA, DTT (AID 1130); conditions: PTK2 binding, 635 nm fluorescence, higher = more signal;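 further: composite of spot emission at 667 nm and signal to noise over triplicate slides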
[12] = system: Fibrinogen (Alexa647-labelled); assay: fibrinogen binders on compound microarrays, profiling panel, artefact control for SMM control-protein annotation, biochemical, small-molecule microarray, 635/667 nm fluorescence (AID 1131); conditions: fibrinogen-A647 binding fluorescence, higher = more signal;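 further: z-score merges 667 nm fluorescence with per-spot signal-to-noise over triplicate slides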
[13] = target: Follistatin (Homo sapiens) (UniProt P19883); assay: follistatin binders on small-molecule microarrays, primary screen, biochemical, small-molecule microarray, 635/667 nm fluorescence (AID 1132); conditions: FST binding, 635 nm fluorescence, higher = more signal
[14] = target: Fibroblast growth factor 2 (Homo sapiens) (UniProt P09038); assay: FGF2 binders on small-molecule microarrays, primary screen, biochemical, small-molecule microarray, 635/667 nm fluorescence (AID 1133); conditions: small-molecule microarray binding, FGF2, fluorescence 635/667; higher = more signal
[15] = mitochondrial membrane potential change in A549 cells, profiling panel, cell-based, JC-1 fluorescence, basal, 24 h, 100 nL (AID 1138); conditions: higher = more signal;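 further: A549 lung adenocarcinoma cells under basal conditions with no added stimulus; test concentration not given here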
Lefty1 = Lefty1 binders on small-molecule microarrays, primary screen, biochemical, small-molecule microarray, 635/667 nm fluorescence (AID 1139); conditions: small-molecule microarray binding, fluorescence 635/667; higher = more signal
[16] = system: wheat germ agglutinin (Triticum aestivum), Alexa647-labelled; assay: wheat germ agglutinin binders on compound microarrays, profiling panel, artefact control for SMM control-protein annotation, biochemical, small-molecule microarray, 635/667 nm fluorescence (AID 1140); conditions: WGA-A647 binding, 635 nm fluorescence, higher = more signal;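 further: score merges 667 nm feature emission with signal to noise over triplicate slides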
[17] = target: Luciferin 4-monooxygenase (Photinus pyralis) (UniProt P08659); assay: firefly luciferase enzyme inhibitors, primary screen, biochemical, luminescence, purified enzyme, 2006 set (AID 1141); conditions: SteadyGlo luminescence, 30 min, higher = more signal, called active from +8 up or from −8 down;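 further: cell-free assay with purified firefly luciferase at 100 ng per well in PBS; test concentration not given here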
Luciferin 4-monooxygenase (Photinus pyralis), sequence (P08659 whole entry, looked up): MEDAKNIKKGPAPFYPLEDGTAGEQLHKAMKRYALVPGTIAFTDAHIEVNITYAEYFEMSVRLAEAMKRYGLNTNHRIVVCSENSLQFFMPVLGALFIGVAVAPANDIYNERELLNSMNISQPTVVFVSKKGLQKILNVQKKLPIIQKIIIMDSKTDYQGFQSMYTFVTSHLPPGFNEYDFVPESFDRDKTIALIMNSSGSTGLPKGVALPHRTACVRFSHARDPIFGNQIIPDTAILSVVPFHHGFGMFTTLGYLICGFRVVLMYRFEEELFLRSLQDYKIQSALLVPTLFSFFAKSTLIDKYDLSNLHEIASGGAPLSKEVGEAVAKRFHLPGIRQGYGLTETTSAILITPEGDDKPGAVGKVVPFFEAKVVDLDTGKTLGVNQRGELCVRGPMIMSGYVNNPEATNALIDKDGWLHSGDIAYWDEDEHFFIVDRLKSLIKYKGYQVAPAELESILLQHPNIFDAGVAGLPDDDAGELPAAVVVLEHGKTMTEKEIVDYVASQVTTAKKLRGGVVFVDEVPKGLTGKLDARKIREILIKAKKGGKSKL

Fibroblast growth factor 2 (Homo sapiens), sequence (P09038 whole entry, looked up): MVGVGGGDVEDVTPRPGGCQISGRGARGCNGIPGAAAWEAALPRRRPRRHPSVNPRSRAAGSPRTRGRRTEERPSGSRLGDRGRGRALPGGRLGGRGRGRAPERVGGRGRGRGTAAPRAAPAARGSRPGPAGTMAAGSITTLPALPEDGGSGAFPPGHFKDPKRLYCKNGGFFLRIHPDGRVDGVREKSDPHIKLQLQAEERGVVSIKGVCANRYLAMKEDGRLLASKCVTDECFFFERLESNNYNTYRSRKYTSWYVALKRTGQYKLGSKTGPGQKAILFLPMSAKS
Follistatin (Homo sapiens), sequence (P19883 whole entry, looked up): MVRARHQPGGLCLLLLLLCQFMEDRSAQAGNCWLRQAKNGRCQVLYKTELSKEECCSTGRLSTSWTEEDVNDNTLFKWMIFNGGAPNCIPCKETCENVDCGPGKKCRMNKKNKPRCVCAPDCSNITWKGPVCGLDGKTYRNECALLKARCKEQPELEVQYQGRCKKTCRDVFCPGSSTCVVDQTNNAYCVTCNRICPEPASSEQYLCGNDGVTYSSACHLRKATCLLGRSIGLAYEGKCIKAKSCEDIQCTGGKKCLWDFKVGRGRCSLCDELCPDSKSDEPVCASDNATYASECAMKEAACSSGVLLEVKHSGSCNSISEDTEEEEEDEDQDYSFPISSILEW
Focal adhesion kinase 1 (Homo sapiens), sequence (Q05397 whole entry, looked up): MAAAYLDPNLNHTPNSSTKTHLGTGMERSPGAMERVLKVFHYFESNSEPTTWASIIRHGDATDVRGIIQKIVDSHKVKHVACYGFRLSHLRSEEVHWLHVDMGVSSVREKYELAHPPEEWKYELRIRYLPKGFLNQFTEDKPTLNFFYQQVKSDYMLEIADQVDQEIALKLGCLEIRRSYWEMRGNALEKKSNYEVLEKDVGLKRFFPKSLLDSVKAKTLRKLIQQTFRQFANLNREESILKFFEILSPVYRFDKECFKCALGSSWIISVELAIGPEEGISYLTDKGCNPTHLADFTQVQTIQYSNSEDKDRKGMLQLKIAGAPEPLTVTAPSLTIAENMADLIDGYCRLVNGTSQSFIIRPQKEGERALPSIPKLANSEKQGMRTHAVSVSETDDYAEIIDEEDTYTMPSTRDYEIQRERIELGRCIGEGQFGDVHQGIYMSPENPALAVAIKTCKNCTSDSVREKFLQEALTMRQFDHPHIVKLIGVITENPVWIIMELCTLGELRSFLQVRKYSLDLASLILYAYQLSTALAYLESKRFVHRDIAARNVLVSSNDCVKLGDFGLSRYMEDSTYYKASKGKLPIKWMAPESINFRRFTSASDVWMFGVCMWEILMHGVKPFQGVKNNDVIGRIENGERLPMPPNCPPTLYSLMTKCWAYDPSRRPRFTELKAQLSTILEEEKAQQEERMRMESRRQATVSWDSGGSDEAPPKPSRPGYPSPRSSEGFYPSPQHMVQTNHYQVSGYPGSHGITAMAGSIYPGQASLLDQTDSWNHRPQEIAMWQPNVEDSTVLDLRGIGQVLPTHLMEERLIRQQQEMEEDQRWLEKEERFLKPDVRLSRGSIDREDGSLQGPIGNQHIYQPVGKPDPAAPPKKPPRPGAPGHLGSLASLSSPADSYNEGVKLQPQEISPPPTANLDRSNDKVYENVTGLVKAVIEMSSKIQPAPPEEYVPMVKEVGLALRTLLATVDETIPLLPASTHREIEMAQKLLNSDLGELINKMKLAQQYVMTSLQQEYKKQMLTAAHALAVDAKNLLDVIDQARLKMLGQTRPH
Concanavalin-A (Canavalia ensiformis), sequence (P02866 whole entry, looked up): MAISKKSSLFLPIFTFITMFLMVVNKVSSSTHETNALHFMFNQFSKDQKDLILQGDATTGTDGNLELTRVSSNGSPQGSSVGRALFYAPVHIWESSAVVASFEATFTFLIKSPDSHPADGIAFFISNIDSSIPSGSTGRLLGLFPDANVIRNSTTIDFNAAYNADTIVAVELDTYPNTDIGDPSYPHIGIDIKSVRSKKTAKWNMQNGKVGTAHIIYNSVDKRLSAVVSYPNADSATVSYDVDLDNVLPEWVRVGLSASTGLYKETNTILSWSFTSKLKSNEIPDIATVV
Albumin (Bos taurus), sequence (P02769 whole entry, looked up): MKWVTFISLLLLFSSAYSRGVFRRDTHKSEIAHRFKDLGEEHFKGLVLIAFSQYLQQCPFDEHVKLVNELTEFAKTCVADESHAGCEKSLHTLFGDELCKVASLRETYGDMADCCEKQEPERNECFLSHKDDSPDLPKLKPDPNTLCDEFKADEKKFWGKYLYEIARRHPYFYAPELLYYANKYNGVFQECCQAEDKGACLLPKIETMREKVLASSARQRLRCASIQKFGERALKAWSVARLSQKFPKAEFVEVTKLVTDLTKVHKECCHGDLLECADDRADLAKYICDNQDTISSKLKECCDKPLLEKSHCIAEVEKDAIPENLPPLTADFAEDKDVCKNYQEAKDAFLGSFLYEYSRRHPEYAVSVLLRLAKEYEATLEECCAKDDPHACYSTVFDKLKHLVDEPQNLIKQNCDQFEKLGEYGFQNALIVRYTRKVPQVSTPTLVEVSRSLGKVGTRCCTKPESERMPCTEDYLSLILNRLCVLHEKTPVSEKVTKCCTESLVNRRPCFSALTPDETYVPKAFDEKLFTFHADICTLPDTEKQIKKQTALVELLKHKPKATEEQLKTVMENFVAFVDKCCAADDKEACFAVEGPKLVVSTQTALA

| Structure (SMILES) | composite z-score (Albumin (Bos taurus)) | composite Z-score [1] | composite z-score [2] | composite z-score [3] | composite z-score [4] | composite z-score [5] | composite z-score [6] | composite z-score (Sam68 (KHDRBS1)) | composite z-score [7] | composite z-score [8] | composite z-score [9] | composite z-score [10] | composite z-score [11] | composite z-score [12] | composite z-score [13] | composite z-score [14] | z-score [15] | composite z-score (Lefty1) | composite z-score [16] | z-score [17] |
| --- | --- | --- | --- | --- | --- | --- | --- | --- | --- | --- | --- | --- | --- | --- | --- | --- | --- | --- | --- | --- |
| CC(C)(C)OC(=O)CC[C@]1(C(=O)NCCN2CCOCC2)N=C(c2ccc(OCCCO)cc2)O[C@H]1c1ccccc1N=[N+]=[N-] | 0.942 | 0.489 (inactive) | 0.286 | 0.0684 | 0.82 | 3.05 | 1.22 | 1.31 | 0.186 | 0.373 | 2.11 | 1.15 | 0.782 | 1.04 | 0.283 | -0.104 | 0.669 | -0.595 | 1.33 | -10.8 (active) |
| CCOC(=O)C1=CC[C@@H](c2cc(Cl)ccc2Cl)N(S(=O)(=O)c2ccc(C)cc2)[C@H]1c1ccc(OC)cc1 | 0.596 | 0.552 (inactive) | 0.258 | 0.586 | 0.25 | 0.515 | 0.325 | -0.0808 | -0.362 | -1.21 | -0.128 | -0.199 | 0.262 | -1.17 | 0.258 | -0.413 | 0.581 | -0.526 | 0.0203 | 0.953 (inactive) |
| COc1ccc(C#Cc2ccc3c(c2)[C@]2(C(=O)N3)[C@H](C(=O)N3CCc4cc(OC)c(OC)cc4C3)[C@H]3C(=O)O[C@H](c4ccccc4)[C@H](c4ccccc4)N3[C@@H]2c2ccc(O)cc2)cc1 | 0.845 | 1.1 (inactive) | 0.0562 | 0.0397 | 0.432 | 1.46 | -0.0296 | 1.3 | 0.137 | 1.13 | 1.5 | 1.2 | 0.735 | 0.924 | 0.896 | 0.465 | -1.47 | 0.374 | 0.0376 | -0.716 (inactive) |
| COC(=O)C1(Cc2ccccc2)C=C2C(=C(C(C)C)C(=O)C2C)CN1 (stereo not given) | 0.628 | 2.34 (inactive) | 0.183 | 0.168 | 0.676 | 1.62 | 0.6 | -1.52 | -1.3 | -1.83 | 3.27 | -0.11 | 0.757 | -0.72 | -1.25 | -1.07 | -1.83 | -1.36 | 0.349 | 1.27 (inactive) |
| CO[C@H]1O[C@H](CO)[C@@H](OC(=O)Nc2ccccc2-c2ccccc2)[C@H](OC(=O)Nc2ccc3c(c2)OCO3)[C@@H]1OC(=O)Nc1ccc2c(c1)OCO2 | 0.508 | 0.151 (inactive) | 0.389 | -0.0684 | 0.735 | 2.47 | 0.335 | 1.3 | 0.517 | 0.921 | 0.971 | 1.27 | 0.485 | 0.991 | 1.24 | 0.853 | 1.56 | 1.16 | 0.412 | -7.93 (inactive) |
| CC(C)CN1C(=O)[C@@]2(Cc3ccccc31)c1ccccc1C(=O)N(Cc1ccccc1C(F)(F)F)[C@H]2c1ccc(CO)cc1 | -0.139 | 0.174 (inactive) | -0.172 | -0.157 | -0.381 | -0.562 | -0.438 | -2.12 | -0.846 | 0.027 | -0.372 | -1.18 | -0.315 | -0.921 | -0.596 | -0.425 | 0.39 | 0.636 | -0.0876 | 1.11 (inactive) |
| COc1ccc(NC(=O)O[C@H]2[C@H](OC(=O)Nc3ccc4c(c3)OCO4)[C@@H](OC(=O)Nc3ccc4c(c3)OCO4)[C@@H](OC)O[C@@H]2CO)cc1 | 0.837 | 0.622 (inactive) | 0.121 | -0.0116 | 0.442 | 2.71 | 0.714 | 1.29 | 0.143 | 1.11 | 1.34 | 1.25 | 0.316 | 0.922 | 1.16 | 0.802 | -0.669 | 0.598 | 0.943 | -4.27 (inactive) |
| Cc1ccc(F)cc1S(=O)(=O)N[C@@H]1CCN(Cc2ccc(OC(C)C)cc2)C1 | 0.175 | -0.491 (inactive) | -0.201 | -0.154 | 0.359 | -0.453 | -0.182 | -0.649 | 0.504 | -1.41 | 0.111 | -1.37 | -0.425 | -0.907 | -0.235 | 0.47 | 1.14 | -0.177 | -1.28 | 0.0358 (inactive) |
| COC(=O)[C@@]1(Cc2ccccc2)[C@H]2c3cc(C(=O)N4CCCC4)n(Cc4ccsc4Br)c3C[C@H]2CN1C(=O)c1ccccc1 | 0.842 | -0.314 (inactive) | 0.485 | 0.244 | 0.555 | 2.45 | -0.0293 | 1.33 | -0.265 | 1.01 | 1.6 | 1.23 | 0.619 | 0.789 | 0.647 | -0.282 | 1.88 | -0.524 | 1.25 | 1.79 (inactive) |
| COCCOC(=O)N1C(=O)[C@@]2(c3cc(C#CCC(C(=O)OC)C(=O)OC)ccc31)[C@H](c1ccc(OCCO)cc1)N1[C@H](c3ccccc3)[C@H](c3ccccc3)OC(=O)[C@H]1[C@@H]2C(=O)N1CCN(c2ncccn2)CC1 | 0.758 | -0.341 (inactive) | 0.196 | -0.14 | 0.35 | 2.33 | 0.265 | 1.29 | 0.293 | 1.1 | 1.94 | 1.25 | -0.0555 | 0.947 | 1.36 | 1.23 | -1.48 | 1.29 | 0.939 | -0.506 (inactive) |
